Data reported in publication PMC7862700, “An all-to-all approach to the identification of sequence-specific readers for epigenetic DNA modifications on cytosine”.

What was measured:
Experiment in all cases: DAPPL (digital affinity profiling via proximity ligation, sequencing); 10 mM Tris-HCl pH 7.5, 50 mM NaCl, 1 mM DTT, 4% glycerol, room temperature, 30 min; GST-TFs on glutathione beads, 16-mer random dsDNA library, 0.1% formaldehyde crosslink after washing; high values mean tight binding
[1] = target: T1, FLI1 (Homo sapiens, UniProt Q01543 1-452); details: protein: recombinant; tags: N-terminal GST; dsDNA, one strand shown
T1 sequence: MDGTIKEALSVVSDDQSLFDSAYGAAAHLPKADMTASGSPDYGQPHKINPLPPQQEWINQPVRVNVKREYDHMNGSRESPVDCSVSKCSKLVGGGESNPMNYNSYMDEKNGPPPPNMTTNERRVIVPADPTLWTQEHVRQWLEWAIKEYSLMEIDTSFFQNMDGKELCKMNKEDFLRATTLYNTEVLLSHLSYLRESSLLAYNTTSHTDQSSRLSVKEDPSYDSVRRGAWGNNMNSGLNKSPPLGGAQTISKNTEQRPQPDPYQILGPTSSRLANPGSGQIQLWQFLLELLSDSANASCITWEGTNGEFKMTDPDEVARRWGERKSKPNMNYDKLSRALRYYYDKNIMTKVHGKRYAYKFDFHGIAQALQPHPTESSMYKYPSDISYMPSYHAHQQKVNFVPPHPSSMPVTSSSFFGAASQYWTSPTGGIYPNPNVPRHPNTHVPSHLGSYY
Outline: (§1)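 After expression in yeast as GST fusions, human transcription factors were bound to glutathione beads, DNA-barcoded and mixed with a tag-only sample. The pools were incubated with 200 nmole of a 16-mer random double-stranded DNA library in Tris/NaCl/DTT/glycerol buffer (30 min, room temperature), washed and crosslinked with 0.1% formaldehyde. Proximity ligation with BsaI/T4 ligase ran for 1 h at 37 °C, before PCR amplification and sequencing on an Illumina NextSeq500. Binding signal is a hexamer's read frequency for a factor divided by its frequency for the tag-only sample.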

[2] = target: T2, ELK1 (Homo sapiens, UniProt P19419 1-428); details: protein: recombinant; tags: N-terminal GST; dsDNA, one strand shown
T2 sequence: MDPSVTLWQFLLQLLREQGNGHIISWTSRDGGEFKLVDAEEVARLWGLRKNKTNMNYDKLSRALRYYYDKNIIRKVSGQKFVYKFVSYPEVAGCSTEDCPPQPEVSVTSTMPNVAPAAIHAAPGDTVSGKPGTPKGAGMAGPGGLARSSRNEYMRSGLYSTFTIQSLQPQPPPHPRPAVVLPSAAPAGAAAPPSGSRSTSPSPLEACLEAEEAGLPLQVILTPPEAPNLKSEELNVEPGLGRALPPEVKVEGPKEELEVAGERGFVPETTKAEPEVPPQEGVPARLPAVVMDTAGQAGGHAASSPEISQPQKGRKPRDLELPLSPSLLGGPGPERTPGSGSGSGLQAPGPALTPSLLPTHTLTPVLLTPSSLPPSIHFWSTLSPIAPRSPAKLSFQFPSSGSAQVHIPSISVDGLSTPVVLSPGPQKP
Outline: as §1

[3] = target: T3, GABPA (Homo sapiens, UniProt Q06546 1-454); details: protein: recombinant; tags: N-terminal GST; dsDNA, one strand shown
T3 sequence: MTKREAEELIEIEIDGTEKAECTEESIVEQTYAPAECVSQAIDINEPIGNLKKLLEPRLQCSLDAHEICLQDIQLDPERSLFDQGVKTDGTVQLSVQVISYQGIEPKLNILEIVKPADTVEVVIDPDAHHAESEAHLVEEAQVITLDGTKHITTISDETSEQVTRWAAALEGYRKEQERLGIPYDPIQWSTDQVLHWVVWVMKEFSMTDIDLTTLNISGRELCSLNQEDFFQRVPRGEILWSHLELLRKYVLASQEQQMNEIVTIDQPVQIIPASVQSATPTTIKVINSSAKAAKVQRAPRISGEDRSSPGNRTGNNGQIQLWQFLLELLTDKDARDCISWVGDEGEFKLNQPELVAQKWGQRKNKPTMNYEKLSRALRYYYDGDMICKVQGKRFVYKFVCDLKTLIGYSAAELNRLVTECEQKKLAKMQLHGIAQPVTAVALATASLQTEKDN
Outline: as §1

[4] = target: T4, ERG (Homo sapiens, UniProt P11308 1-479); details: protein: recombinant; tags: N-terminal GST; dsDNA, one strand shown
T4 sequence: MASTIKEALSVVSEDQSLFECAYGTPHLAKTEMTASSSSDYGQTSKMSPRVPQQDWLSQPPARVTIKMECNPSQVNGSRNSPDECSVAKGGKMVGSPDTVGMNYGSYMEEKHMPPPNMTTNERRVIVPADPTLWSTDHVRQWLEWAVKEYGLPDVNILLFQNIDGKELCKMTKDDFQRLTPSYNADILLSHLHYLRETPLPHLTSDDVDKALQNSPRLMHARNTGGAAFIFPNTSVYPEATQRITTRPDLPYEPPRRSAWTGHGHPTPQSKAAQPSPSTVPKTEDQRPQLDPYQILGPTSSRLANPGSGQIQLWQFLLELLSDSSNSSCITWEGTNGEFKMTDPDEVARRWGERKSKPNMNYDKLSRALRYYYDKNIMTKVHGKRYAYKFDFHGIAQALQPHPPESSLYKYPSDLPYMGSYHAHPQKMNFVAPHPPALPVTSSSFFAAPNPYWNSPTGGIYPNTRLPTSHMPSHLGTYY
Outline: as §1

[5] = target: ELF1 (Homo sapiens, UniProt P32519 1-619); details: protein: recombinant; tags: N-terminal GST; dsDNA, one strand shown
Outline: as §1

[6] = target: T5, EHF (Homo sapiens, UniProt Q9NZC4 1-300); details: protein: recombinant; tags: N-terminal GST; dsDNA, one strand shown
T5 sequence: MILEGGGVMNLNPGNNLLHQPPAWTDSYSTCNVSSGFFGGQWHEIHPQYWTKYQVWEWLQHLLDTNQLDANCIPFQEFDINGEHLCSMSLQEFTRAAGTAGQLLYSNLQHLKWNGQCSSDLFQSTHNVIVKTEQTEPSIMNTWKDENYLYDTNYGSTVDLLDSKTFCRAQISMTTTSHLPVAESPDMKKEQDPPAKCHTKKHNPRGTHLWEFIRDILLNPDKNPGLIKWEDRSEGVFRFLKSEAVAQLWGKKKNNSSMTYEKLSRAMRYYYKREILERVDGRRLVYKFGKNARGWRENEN
Outline: as §1

[7] = target: SPI1 (Homo sapiens, UniProt P17947 1-270); details: protein: recombinant; tags: N-terminal GST; dsDNA, one strand shown
Outline: as §1

[8] = target: SPIB (Homo sapiens, UniProt Q01892 1-262); details: protein: recombinant; tags: N-terminal GST; dsDNA, one strand shown
Outline: as §1

[9] = target: T6, ELK3 (Homo sapiens, UniProt P41970 1-407); details: protein: recombinant; tags: N-terminal GST; dsDNA, one strand shown
T6 sequence: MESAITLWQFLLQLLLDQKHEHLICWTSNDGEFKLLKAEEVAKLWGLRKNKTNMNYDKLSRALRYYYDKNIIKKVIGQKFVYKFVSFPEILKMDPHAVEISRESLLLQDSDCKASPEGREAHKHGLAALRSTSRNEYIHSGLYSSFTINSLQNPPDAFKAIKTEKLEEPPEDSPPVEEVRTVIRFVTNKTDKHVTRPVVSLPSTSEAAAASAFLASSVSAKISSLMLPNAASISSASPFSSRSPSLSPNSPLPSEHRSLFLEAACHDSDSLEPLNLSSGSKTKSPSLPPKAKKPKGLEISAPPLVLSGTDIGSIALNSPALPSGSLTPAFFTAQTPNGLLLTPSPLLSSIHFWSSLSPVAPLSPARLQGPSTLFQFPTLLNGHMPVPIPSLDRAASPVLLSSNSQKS
Outline: as §1

[10] = target: T7, FEV (Homo sapiens, UniProt Q99581 1-238); details: protein: recombinant; tags: N-terminal GST; dsDNA, one strand shown
T7 sequence: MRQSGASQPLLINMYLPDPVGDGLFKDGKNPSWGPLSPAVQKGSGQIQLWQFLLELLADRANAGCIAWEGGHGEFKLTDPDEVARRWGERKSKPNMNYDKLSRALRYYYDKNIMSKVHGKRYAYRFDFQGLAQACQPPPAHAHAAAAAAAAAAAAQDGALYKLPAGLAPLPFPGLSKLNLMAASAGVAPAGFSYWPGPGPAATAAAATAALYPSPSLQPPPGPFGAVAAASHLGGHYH
Outline: as §1

[11] = target: ETV5 (Homo sapiens, UniProt P41161 1-510); details: protein: recombinant; tags: N-terminal GST; dsDNA, one strand shown
Outline: as §1

[12] = target: HSF1 (Homo sapiens, UniProt Q00613 1-529); details: protein: recombinant; tags: N-terminal GST; chain copies: 3; dsDNA, one strand shown
Outline: as §1

[13] = target: T8, SPIC (Homo sapiens, UniProt Q8N5J4 1-248); details: protein: recombinant; tags: N-terminal GST; dsDNA, one strand shown
T8 sequence: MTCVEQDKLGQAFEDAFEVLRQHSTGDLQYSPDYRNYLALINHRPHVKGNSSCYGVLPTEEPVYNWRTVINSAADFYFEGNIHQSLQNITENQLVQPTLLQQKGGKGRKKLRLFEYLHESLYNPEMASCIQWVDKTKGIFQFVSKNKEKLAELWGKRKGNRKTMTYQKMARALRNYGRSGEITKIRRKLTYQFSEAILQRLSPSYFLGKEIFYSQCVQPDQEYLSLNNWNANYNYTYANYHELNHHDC
Outline: as §1

[14] = target: ELF4 (Homo sapiens, UniProt Q99607 1-663); details: protein: recombinant; tags: N-terminal GST; dsDNA, one strand shown
Outline: as §1

[15] = target: T9, ELK4 (Homo sapiens, UniProt P28324-2 1-405); details: protein: recombinant; tags: N-terminal GST; dsDNA, one strand shown
T9 sequence: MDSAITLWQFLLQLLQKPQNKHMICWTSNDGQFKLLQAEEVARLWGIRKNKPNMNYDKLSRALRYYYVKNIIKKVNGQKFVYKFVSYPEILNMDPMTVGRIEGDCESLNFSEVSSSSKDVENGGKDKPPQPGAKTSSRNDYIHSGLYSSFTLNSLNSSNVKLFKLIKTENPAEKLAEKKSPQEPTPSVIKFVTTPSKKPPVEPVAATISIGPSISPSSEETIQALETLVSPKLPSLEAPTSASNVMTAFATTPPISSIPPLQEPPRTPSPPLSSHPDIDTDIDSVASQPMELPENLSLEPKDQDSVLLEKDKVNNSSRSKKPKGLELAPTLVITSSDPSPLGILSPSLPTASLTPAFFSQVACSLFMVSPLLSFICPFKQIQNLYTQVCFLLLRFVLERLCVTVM
Outline: as §1

[16] = target: T10, ETV2 (Homo sapiens, UniProt O00321 1-342); details: protein: recombinant; tags: N-terminal GST; dsDNA, one strand shown
T10 sequence: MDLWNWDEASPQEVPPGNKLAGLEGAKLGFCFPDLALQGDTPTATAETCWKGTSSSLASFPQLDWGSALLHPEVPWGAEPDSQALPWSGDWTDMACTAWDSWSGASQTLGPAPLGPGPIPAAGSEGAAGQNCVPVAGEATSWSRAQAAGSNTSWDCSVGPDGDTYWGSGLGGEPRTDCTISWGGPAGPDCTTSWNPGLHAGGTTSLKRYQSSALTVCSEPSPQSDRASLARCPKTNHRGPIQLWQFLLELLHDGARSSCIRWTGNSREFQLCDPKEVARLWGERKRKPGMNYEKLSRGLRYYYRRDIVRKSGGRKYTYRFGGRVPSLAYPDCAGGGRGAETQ
Outline: as §1

[17] = target: T11, ELF3 (Homo sapiens, UniProt P78545 1-371); details: protein: recombinant; tags: N-terminal GST; dsDNA, one strand shown
T11 sequence: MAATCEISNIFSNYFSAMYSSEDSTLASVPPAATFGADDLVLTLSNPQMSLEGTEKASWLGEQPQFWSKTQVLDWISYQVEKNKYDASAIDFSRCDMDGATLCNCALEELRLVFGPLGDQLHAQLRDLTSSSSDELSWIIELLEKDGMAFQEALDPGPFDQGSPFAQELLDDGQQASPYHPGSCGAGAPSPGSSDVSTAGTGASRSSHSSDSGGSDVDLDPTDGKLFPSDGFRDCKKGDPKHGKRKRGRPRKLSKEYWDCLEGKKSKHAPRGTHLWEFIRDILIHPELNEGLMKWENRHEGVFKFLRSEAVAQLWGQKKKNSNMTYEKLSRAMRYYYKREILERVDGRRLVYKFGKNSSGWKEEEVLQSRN
Outline: as §1

[18] = target: CRX (Homo sapiens, UniProt O43186 1-299); details: protein: recombinant; tags: N-terminal GST; dsDNA, one strand shown
Outline: as §1

[19] = target: ETV1 (Homo sapiens, UniProt P50549 1-477); details: protein: recombinant; tags: N-terminal GST; dsDNA, one strand shown
Outline: as §1

ELF4, sequence (Q99607 whole entry): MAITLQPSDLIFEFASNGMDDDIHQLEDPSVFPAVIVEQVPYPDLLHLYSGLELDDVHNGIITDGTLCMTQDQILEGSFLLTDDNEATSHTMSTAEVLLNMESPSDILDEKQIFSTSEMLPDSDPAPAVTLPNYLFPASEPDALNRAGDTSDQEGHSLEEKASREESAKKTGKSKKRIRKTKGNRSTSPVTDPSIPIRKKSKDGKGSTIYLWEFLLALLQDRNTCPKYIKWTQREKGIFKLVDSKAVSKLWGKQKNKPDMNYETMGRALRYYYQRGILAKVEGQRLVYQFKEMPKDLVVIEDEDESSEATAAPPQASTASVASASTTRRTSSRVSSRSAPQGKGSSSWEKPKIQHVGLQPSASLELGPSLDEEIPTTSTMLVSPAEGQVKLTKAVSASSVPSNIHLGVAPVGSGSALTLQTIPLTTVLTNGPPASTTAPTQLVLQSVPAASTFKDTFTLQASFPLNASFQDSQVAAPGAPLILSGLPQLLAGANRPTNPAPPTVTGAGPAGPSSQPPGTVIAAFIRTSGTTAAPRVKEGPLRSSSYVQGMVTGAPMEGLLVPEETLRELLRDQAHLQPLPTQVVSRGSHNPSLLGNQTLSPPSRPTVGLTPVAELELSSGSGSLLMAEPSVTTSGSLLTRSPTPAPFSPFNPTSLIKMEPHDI
ETV5, sequence (P41161 whole entry): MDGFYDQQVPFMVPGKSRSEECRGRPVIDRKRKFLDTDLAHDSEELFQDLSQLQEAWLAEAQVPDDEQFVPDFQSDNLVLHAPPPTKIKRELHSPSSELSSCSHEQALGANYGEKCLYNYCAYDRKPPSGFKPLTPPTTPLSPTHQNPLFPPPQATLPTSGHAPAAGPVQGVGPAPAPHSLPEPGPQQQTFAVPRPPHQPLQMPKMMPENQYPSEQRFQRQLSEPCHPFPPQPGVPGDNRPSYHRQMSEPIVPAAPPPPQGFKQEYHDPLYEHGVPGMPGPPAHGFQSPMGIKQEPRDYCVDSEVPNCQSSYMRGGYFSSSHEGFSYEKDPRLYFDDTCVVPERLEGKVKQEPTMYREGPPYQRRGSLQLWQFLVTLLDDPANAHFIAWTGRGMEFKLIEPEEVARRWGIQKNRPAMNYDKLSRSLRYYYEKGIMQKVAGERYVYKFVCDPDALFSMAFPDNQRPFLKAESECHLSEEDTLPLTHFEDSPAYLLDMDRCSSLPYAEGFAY
HSF1, sequence (Q00613 whole entry): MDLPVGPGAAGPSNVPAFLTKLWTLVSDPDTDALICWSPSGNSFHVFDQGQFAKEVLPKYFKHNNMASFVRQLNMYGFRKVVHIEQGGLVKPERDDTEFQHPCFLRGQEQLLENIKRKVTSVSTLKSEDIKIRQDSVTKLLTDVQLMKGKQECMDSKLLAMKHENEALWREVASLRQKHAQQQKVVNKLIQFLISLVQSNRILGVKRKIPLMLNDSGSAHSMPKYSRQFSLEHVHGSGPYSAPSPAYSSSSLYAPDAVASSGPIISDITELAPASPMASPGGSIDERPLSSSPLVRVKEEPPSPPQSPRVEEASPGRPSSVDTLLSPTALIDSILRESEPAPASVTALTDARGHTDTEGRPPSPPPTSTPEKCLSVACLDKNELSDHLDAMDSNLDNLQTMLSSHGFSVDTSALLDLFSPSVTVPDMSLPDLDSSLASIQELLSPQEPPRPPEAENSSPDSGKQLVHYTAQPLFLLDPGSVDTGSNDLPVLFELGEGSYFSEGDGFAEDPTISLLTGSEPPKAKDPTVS
ELF1, sequence (P32519 whole entry): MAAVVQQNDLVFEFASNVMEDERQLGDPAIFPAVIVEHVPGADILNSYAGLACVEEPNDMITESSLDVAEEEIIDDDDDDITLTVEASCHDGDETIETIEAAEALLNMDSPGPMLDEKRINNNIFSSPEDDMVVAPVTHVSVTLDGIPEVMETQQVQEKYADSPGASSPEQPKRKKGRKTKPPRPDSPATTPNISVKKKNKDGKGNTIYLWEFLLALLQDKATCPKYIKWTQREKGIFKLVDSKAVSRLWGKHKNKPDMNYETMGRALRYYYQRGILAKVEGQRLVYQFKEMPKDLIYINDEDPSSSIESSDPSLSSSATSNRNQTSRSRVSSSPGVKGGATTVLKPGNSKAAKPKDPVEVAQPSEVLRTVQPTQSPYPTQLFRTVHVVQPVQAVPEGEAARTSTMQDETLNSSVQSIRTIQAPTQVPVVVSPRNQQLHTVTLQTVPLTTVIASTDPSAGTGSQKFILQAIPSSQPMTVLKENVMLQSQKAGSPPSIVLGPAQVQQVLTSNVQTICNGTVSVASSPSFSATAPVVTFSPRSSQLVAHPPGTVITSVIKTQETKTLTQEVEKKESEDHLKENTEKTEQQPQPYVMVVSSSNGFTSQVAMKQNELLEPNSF
ETV1, sequence (P50549 whole entry): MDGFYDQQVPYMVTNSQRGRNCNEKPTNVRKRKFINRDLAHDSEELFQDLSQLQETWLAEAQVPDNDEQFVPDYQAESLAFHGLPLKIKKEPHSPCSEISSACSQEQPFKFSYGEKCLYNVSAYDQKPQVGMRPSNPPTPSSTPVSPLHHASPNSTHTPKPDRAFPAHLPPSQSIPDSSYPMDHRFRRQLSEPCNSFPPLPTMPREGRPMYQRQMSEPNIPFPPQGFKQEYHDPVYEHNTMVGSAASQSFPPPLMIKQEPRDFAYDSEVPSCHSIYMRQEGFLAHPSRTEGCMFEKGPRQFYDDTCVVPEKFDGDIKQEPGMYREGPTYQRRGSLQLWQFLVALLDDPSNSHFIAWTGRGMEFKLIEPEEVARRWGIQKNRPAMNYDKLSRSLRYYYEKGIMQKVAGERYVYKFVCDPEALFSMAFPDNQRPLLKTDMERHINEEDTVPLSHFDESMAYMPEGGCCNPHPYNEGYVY
SPIB, sequence (Q01892 whole entry): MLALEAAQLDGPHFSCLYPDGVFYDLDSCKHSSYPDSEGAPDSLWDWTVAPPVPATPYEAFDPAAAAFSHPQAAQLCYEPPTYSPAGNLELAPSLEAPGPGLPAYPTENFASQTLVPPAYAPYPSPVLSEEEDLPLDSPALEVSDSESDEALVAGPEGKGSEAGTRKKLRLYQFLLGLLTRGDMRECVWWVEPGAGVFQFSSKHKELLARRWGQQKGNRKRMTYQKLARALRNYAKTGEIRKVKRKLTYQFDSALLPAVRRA
CRX, sequence (O43186 whole entry): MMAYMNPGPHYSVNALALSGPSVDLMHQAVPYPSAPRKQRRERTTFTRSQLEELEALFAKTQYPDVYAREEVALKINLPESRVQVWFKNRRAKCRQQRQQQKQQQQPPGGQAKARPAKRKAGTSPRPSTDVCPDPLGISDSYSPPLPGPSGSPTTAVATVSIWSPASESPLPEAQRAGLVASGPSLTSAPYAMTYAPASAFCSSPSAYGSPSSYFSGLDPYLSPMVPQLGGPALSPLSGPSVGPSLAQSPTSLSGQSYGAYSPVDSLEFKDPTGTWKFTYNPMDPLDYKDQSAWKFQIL

With CCGGCT the binding signal [1] was 1.75 fold enrichment (6-mer frequency, TF over GST control), the binding signal [2] was 1.62 fold enrichment (6-mer frequency, TF over GST control) and the binding signal [3] was 1.65 fold enrichment (6-mer frequency, TF over GST control). For the same sequence, the binding signal [4] was 1.74 fold enrichment (6-mer frequency, TF over GST control), the binding signal [5] was 1.68 fold enrichment (6-mer frequency, TF over GST control) and the binding signal [6] was 1.77 fold enrichment (6-mer frequency, TF over GST control). For the same sequence, the binding signal [7] was 1.73 fold enrichment (6-mer frequency, TF over GST control), the binding signal [8] was 1.91 fold enrichment (6-mer frequency, TF over GST control) and the binding signal [9] was 1.62 fold enrichment (6-mer frequency, TF over GST control). For the same sequence, the binding signal [10] was 1.8 fold enrichment (6-mer frequency, TF over GST control), the binding signal [11] was 1.89 fold enrichment (6-mer frequency, TF over GST control) and the binding signal [12] was 1.3 fold enrichment (6-mer frequency, TF over GST control). The binding signal [13] was 1.46 fold enrichment (6-mer frequency, TF over GST control), the binding signal [14] was 1.68 fold enrichment (6-mer frequency, TF over GST control) and the binding signal [15] was 1.53 fold enrichment (6-mer frequency, TF over GST control). The binding signal [16] was 1.84 fold enrichment (6-mer frequency, TF over GST control), the binding signal [17] was 1.8 fold enrichment (6-mer frequency, TF over GST control) and the binding signal [18] was 1.6 fold enrichment (6-mer frequency, TF over GST control). The binding signal [19] was 1.81 fold enrichment (6-mer frequency, TF over GST control).
